# Laboratory results as given in the supplement of paper PMC8728848.
# This is one part of a sample in which the strongest signals are shown more often than they occur.
# Legend:
# Test in all cases: glycan array binding signal (z-score within array); higher = stronger binding
# Conditions in all cases: glycan notation: IUPAC condensed, linker removed
# [1] = biological target: Fuc(a1-2)Gal(b1-3)GalNAc(b1-4)[Neu5Ac(a2-3)]Gal(b1-4)Glc
# Method in brief: (§1)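 From the Consortium for Functional Glycomics database, 3228 arrays were curated, keeping only those whose protein sequence was available. Binding is given as a within-array Z-score averaged across arrays sharing a protein sequence and across linkers. Negative Z-scores can be read as non-binding.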
# [2] = biological target: Fuc(a1-2)Gal(b1-3)GlcNAc6S
# Method in brief: as §1
# [3] = biological target: Fuc(a1-2)Gal(b1-3)[Fuc(a1-4)]GlcNAc(b1-3)[Fuc(a1-3)[Gal(b1-4)]GlcNAc(b1-6)]Gal(b1-4)Glc
# Method in brief: as §1
# Fuc(a1-2)Gal(b1-4)Glc6S = biological target: Fuc(a1-2)Gal(b1-4)Glc6S
# Method in brief: as §1
# Fuc(a1-2)Gal(b1-4)GlcNAc = biological target: Fuc(a1-2)Gal(b1-4)GlcNAc
# Method in brief: as §1
# [4] = biological target: Fuc(a1-2)Gal(b1-4)GlcNAc(b1-2)Man(a1-3)[Fuc(a1-2)Gal(b1-4)GlcNAc(b1-2)Man(a1-6)]Man(b1-4)GlcNAc(b1-4)[Fuc(a1-6)]GlcNAc
# Method in brief: as §1
# [5] = biological target: Fuc(a1-2)Gal(b1-4)GlcNAc(b1-3)Gal(b1-4)GlcNAc
# Method in brief: as §1
# [6] = biological target: Fuc(a1-2)Gal(b1-4)[Fuc(a1-3)]GlcNAc(b1-3)GalNAc
# Method in brief: as §1
# [7] = biological target: Fuc(a1-2)[Gal(a1-3)]Gal(b1-4)[Fuc(a1-3)]Glc
# Method in brief: as §1
# [8] = biological target: Fuc(a1-2)[GalNAc(a1-3)]Gal(b1-4)Glc
# Method in brief: as §1
# [9] = biological target: Fuc(a1-2)[GalNAc(a1-3)]Gal(b1-4)GlcNAc(b1-2)Man(a1-3)[Fuc(a1-2)[GalNAc(a1-3)]Gal(b1-4)GlcNAc(b1-2)Man(a1-6)]Man(b1-4)GlcNAc(b1-4)[Fuc(a1-6)]GlcNAc
# Method in brief: as §1
# [10] = biological target: Fuc(a1-2)[GalNAc(a1-3)]Gal(b1-4)GlcNAc(b1-6)GalNAc
# Method in brief: as §1
# [11] = biological target: Fuc(a1-2)[GalNAc(a1-3)]Gal(b1-4)[Fuc(a1-3)]GlcNAc
# Method in brief: as §1
# [12] = biological target: Fuc(a1-2)[GalNAc(a1-3)]Gal(b1-4)[Fuc(a1-3)]GlcNAc(b1-3)GalNAc
# Method in brief: as §1
# [13] = biological target: Fuc(a1-3)[Gal(b1-4)]GlcNAc(b1-2)Man(a1-3)[Fuc(a1-3)[Gal(b1-4)]GlcNAc(b1-2)Man(a1-6)]Man(b1-4)GlcNAc(b1-4)[Fuc(a1-6)]GlcNAc
# Method in brief: as §1
# [14] = biological target: Fuc(a1-3)[Gal(b1-4)]GlcNAc(b1-3)Gal(b1-4)[Fuc(a1-3)]GlcNAc(b1-3)Gal(b1-4)[Fuc(a1-3)]GlcNAc
# Method in brief: as §1
# [15] = biological target: Fuc(a1-3)[Gal(b1-4)]GlcNAc6S
# Method in brief: as §1
# [16] = biological target: Gal(a1-3)Gal(b1-4)[Fuc(a1-3)]GlcNAc(b1-2)Man(a1-3)[Gal(a1-3)Gal(b1-4)[Fuc(a1-3)]GlcNAc(b1-2)Man(a1-6)]Man(b1-4)GlcNAc(b1-4)GlcNAc
# Method in brief: as §1
# [17] = biological target: Gal(a1-4)Gal(b1-4)GlcNAc(b1-2)Man(a1-3)[Gal(a1-4)Gal(b1-4)GlcNAc(b1-2)Man(a1-6)]Man(b1-4)GlcNAc(b1-4)GlcNAc
# Method in brief: as §1
# [18] = biological target: Gal(b1-3)GlcNAc(b1-2)[Gal(b1-3)GlcNAc(b1-6)]Man(a1-6)[Gal(b1-3)GlcNAc(b1-2)Man(a1-3)]Man(b1-4)GlcNAc(b1-4)GlcNAc
# Method in brief: as §1
# [19] = biological target: Gal(b1-3)GlcNAc(b1-3)Gal(b1-4)[Fuc(a1-3)]GlcNAc
# Method in brief: as §1
# [20] = biological target: Gal(b1-3)GlcNAc(b1-6)Gal(b1-4)GlcNAc
# Method in brief: as §1
# [21] = biological target: Gal(b1-4)GlcNAc(b1-2)Man(a1-3)[Gal(b1-4)GlcNAc(b1-2)Man(a1-6)][GlcNAc(b1-4)]Man(b1-4)GlcNAc(b1-4)[Fuc(a1-6)]GlcNAc
# Method in brief: as §1
# [22] = biological target: Gal(b1-4)GlcNAc(b1-3)Gal(b1-4)GlcNAc(b1-2)[Gal(b1-4)GlcNAc(b1-3)Gal(b1-4)GlcNAc(b1-6)]Man(a1-6)[Gal(b1-4)GlcNAc(b1-3)Gal(b1-4)GlcNAc(b1-2)Man(a1-3)]Man(b1-4)GlcNAc(b1-4)GlcNAc
# Method in brief: as §1
binder,measurement,setting,value
GS7807H-bfa-490-18-490 (Bacteroides fragilis) (protein) GNLEEMNIDPDNATQTHPKLLLTQICMNAFKRGTDGMYATKKVIQADGESADQYYKWTRGSFGYYDNLRNVQKMGEEAERVNAPVYTALTKFFRAYYFYELTLRFGDIPYSQALKGEKEEIYTPEYDAQEDVFAGILQELREADEILANDASVIDGDIIYNGNSTQWRKLINSFRLKVLMTLSNHTTVGNINIASEFKNIATNSPLMNSLADNGQLVYLDQQGNRYPQFNAQWSGYYMDDTFIQRMRERRDPRLFIFSAQTNKGKTEGKPIDDFSSYEGGDPAAPYSDAIIKVSEGTISPINDRFRTDPIVEPTMLMGYAELQQILAEAVVRGWISGNAQTYYEKGIRASFSFYETHAKDYAGYLNENAVAQYLKEPLVDFTQASGTEEQIERIIMQKYLVTFYQGNWDSFYEQLRTGYPDFRRPAGTEIPKRWMYPQGEYDNNGTNVETAITRQFGAGNDKINQATWWQKKS,glycan array binding signal (z-score),[1],-0.424
same,glycan array binding signal (z-score),[2],0.079
same,glycan array binding signal (z-score),[3],-0.223
same,glycan array binding signal (z-score),Fuc(a1-2)Gal(b1-4)Glc6S,-0.448
same,glycan array binding signal (z-score),Fuc(a1-2)Gal(b1-4)GlcNAc,-0.024
same,glycan array binding signal (z-score),[4],2.33
same,glycan array binding signal (z-score),[5],-0.786
same,glycan array binding signal (z-score),[6],0.672
same,glycan array binding signal (z-score),[7],-0.426
same,glycan array binding signal (z-score),[8],-0.704
same,glycan array binding signal (z-score),[9],0.217
same,glycan array binding signal (z-score),[10],-0.479
same,glycan array binding signal (z-score),[11],0.449
same,glycan array binding signal (z-score),[12],0.984
same,glycan array binding signal (z-score),[13],1.38
same,glycan array binding signal (z-score),[14],0.166
same,glycan array binding signal (z-score),[15],-0.707
same,glycan array binding signal (z-score),[16],1.36
same,glycan array binding signal (z-score),[17],6.27
same,glycan array binding signal (z-score),[18],2.29
same,glycan array binding signal (z-score),[19],0.374
same,glycan array binding signal (z-score),[20],9.32
same,glycan array binding signal (z-score),[21],-0.8
same,glycan array binding signal (z-score),[22],11.2
